According to ChEMBL document CHEMBL1961873, “Compounds: GSK PKIS; Assays: Nanosyn kinase panel” (2012):

Assays:
[1] = target: Mitogen-activated protein kinase 3 (Homo sapiens) (UniProt P27361); conditions: at 1 µM;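 note: values are mean percent inhibition of MAPK3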
[2] = target: SRSF protein kinase 3 (Homo sapiens) (UniProt Q9UPE1); conditions: at 0.1 µM
[3] = target: SRSF protein kinase 3 (Homo sapiens) (UniProt Q9UPE1); conditions: at 1 µM
[4] = target: Mitogen-activated protein kinase 14 (Homo sapiens) (UniProt Q16539); conditions: at 0.1 µM
Sequence of Mitogen-activated protein kinase 14 (Homo sapiens) (Q16539 whole entry): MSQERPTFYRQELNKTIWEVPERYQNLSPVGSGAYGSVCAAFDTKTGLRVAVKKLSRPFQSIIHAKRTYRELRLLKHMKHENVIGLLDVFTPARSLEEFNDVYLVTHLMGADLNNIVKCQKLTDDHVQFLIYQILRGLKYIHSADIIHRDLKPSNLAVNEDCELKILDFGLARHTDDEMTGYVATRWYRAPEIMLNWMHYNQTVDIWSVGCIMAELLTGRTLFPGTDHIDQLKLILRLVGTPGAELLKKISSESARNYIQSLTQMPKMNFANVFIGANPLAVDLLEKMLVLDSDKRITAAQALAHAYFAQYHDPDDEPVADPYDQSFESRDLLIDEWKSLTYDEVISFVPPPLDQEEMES

[5] = target: Mitogen-activated protein kinase 14 (Homo sapiens) (UniProt Q16539); conditions: at 1 µM
[6] = target: Mitogen-activated protein kinase 11 (Homo sapiens) (UniProt Q15759); conditions: at 0.1 µM
Sequence of Mitogen-activated protein kinase 11 (Homo sapiens) (Q15759 whole entry): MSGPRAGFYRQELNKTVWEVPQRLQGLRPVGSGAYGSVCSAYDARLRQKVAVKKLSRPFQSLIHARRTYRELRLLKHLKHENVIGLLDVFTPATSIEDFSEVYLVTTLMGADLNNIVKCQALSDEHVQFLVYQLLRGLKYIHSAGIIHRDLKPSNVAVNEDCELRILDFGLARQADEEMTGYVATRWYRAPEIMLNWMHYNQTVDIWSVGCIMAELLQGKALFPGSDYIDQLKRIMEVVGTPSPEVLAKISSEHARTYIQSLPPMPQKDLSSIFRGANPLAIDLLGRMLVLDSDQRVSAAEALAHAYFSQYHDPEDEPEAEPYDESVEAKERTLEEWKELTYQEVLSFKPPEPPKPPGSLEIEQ

[7] = target: Mitogen-activated protein kinase 11 (Homo sapiens) (UniProt Q15759); conditions: at 1 µM
[8] = target: T1, Mitogen-activated protein kinase 13 (Homo sapiens) (UniProt O15264); conditions: at 0.1 µM
T1 sequence (whole entry): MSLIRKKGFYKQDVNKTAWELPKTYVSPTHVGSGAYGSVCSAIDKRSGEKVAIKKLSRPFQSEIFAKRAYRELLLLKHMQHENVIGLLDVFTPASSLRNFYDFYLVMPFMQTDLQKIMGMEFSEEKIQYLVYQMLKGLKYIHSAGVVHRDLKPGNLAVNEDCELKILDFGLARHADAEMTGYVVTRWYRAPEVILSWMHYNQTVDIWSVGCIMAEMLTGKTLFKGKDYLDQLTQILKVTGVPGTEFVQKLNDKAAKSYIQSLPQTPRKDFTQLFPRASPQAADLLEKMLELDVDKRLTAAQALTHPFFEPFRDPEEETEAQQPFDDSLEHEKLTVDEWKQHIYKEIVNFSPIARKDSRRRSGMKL

[9] = target: T1, Mitogen-activated protein kinase 13 (Homo sapiens); conditions: at 1 µM
[10] = target: T2, Mitogen-activated protein kinase 12 (Homo sapiens) (UniProt P53778); conditions: at 0.1 µM
T2 sequence (whole entry): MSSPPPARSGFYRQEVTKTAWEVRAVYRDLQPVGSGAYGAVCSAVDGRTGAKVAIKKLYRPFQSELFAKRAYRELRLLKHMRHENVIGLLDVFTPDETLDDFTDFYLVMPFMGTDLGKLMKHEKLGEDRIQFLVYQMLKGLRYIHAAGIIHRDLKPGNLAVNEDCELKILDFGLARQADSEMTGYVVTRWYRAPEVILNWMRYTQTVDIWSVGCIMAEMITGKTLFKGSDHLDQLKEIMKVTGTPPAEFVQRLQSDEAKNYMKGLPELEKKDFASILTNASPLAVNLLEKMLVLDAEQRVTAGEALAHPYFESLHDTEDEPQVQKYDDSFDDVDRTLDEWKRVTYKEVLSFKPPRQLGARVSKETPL

Sequence of SRSF protein kinase 3 (Homo sapiens) (Q9UPE1 whole entry): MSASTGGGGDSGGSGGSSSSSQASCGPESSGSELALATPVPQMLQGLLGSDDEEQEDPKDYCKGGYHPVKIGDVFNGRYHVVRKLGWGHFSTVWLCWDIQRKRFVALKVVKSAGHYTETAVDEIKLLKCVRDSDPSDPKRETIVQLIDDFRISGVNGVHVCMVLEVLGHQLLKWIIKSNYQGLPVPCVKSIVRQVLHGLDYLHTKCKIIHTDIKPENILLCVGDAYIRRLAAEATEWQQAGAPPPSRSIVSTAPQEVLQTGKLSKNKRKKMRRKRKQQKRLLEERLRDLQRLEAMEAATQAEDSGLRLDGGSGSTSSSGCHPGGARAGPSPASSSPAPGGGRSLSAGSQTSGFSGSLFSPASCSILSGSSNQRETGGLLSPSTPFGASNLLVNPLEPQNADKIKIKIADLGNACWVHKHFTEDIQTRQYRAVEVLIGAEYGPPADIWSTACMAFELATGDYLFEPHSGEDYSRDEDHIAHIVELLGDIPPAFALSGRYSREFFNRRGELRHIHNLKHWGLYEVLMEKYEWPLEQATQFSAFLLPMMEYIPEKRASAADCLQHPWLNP
Sequence of Mitogen-activated protein kinase 3 (Homo sapiens) (P27361 whole entry): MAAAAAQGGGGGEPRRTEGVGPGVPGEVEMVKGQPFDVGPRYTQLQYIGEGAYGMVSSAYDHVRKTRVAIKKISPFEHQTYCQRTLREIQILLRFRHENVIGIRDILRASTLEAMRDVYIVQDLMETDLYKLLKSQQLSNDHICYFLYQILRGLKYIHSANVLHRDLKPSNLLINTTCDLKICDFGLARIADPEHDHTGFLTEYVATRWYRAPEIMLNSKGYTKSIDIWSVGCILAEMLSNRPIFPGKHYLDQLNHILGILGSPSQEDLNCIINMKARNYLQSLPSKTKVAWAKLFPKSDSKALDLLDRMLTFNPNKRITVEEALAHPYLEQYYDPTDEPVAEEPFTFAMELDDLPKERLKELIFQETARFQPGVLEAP

Compound | inhibition [1] [%] | inhibition [2] [%] | inhibition [3] [%] | inhibition [4] [%] | inhibition [5] [%] | inhibition [6] [%] | inhibition [7] [%] | inhibition [8] [%] | inhibition [9] [%] | inhibition [10] [%]
COc1cc2c(cc1Nc1nc(Nc3ccsc3C(N)=O)c3cc[nH]c3n1)N(C(=O)CN(C)C)CCC2(C)C | 3.62 | 0.09 | 3.51 | 4.03 | 10.7 | 5.19 | 8.81 | 2.03 | 9.12 | 1.64
CNC(=O)c1cc(-c2ccc(F)cc2)cc(-c2ccc(S(=O)(=O)N3CCCC3)cc2)c1N | 1.92 | -1.6 | -0.52 | 4.95 | 4.5 | 1.39 | 3.19 | 3.39 | 2.91 | 2.77
COc1cc(/C=N/Nc2ncnc3[nH]ncc23)ccc1O | 6.69 | 0.77 | 1.87 | 7.26 | 6.91 | 4.13 | 4.56 | 1.51 | 5.72 | 0.15
Fc1ccc(-c2nn3ccccc3c2-c2ccncc2)cc1 | 0.82 | -2.15 | 1.26 | 41.4 | 81.2 | 7.33 | 38.7 | -0.3 | 0.46 | 1.66
CN(C)CCOc1ccc(-c2nc(-c3ccncc3)c(-c3ccc4c(c3)CC/C4=N\O)[nH]2)cc1 | 3.36 | 1.13 | 1.14 | 3.87 | 15.9 | 2.37 | 6.69 | 0.98 | 4.84 | 1.54
c1cc(-c2cnn3nc(N4CCOCC4)ccc23)nc(NC2CC2)n1 | 3.9 | 2.15 | 9.24 | 6.66 | 16.6 | 3.09 | 13.1 | 6.27 | 19.7 | 0.63
CCn1c(-c2nonc2N)nc2cnc(Oc3cccc(NC(=O)c4ccc(N(C)C)cc4)c3)cc21 | 1.36 | -1.98 | -3.41 | -0.32 | 8.29 | 1.19 | 1.94 | -1.13 | 2.57 | 0.02
CC(C)(CO)CNC(=O)c1ccc2c(c1)/C(=N/Nc1ccc(S(N)(=O)=O)cc1)C(=O)N2 | 16.6 | -0.87 | -1.79 | 2.1 | 1.84 | 2.96 | 9.13 | -0.56 | 0.83 | -0.2
CC1=C(C(=O)Nc2cc(Cl)c3[nH]ncc3c2)C(c2ccc(C(F)(F)F)cc2)CC(=O)N1 (stereo not given) | 21.8 | -1.32 | -2.71 | -3.41 | 6.81 | 1.37 | 2.31 | 0.32 | 4.12 | 2.56
COc1ccc(-c2cc(-c3c[nH]nc3-c3ccccn3)ccn2)cc1 | 8.82 | -0.83 | 0.75 | 7.92 | 37.2 | 4.7 | 14.1 | 2.12 | 4.1 | 4.31
NS(=O)(=O)c1ccc(Nc2ncc(-c3ccccc3)o2)cc1 | 3.8 | -0.01 | 1.63 | 3.61 | 9.04 | 6.06 | 7.67 | 3.81 | 5.86 | 0.56
NS(=O)(=O)c1ccc(N/N=C2\C(=O)Nc3ccc4ncccc4c32)cc1 | 30.9 | -0.65 | -0.87 | 0.75 | 12.3 | 7.81 | 26.7 | 0.25 | 10 | 3.34
CC(=O)Nc1cccc(C#Cc2cncnc2Nc2ccc(OCc3cccc(F)c3)c(Cl)c2)c1 | 3.68 | 1.32 | -0.25 | 3.3 | 5.63 | 0.27 | 1.34 | 2.42 | 2.73 | 0.58
CCCN(CCS(C)(=O)=O)Cc1ccc(-c2ccc3ncnc(Nc4ccc(OCc5cccc(F)c5)c(Cl)c4)c3c2)o1 | 2.62 | -1.91 | -0.61 | 10.4 | 4.25 | 0.78 | 0.65 | 4.35 | 2.64 | 0.9
CCNC(=O)O[C@H]1CN[C@H](C#Cc2cc3ncnc(Nc4ccc(OCc5cccc(F)c5)c(Cl)c4)c3s2)C1 | 1.29 | 1.52 | 0.88 | 1.94 | 5.4 | 4.81 | -1.11 | 1.7 | 2.64 | -0.39
CCN1CCC(CC(=O)Nc2n[nH]c3nnc(-c4cccc(F)c4F)cc23)CC1 | 2.9 | -0.22 | 0.53 | 1.3 | 1.76 | 2.75 | 4.66 | 1.08 | 0.01 | 1.4
COc1ccc(-c2nn3ncccc3c2-c2ccnc(Nc3ccc4c(c3)OCCO4)n2)cc1 | 1.27 | -1.29 | -0.23 | 68.9 | 87 | 48.6 | 75.4 | 0.57 | -1.08 | 0.47
COc1cccc(-c2c[nH]c3c(N/N=C/c4ccncc4)ncnc23)c1 | 6.39 | 1.36 | 1.67 | 7.04 | 13.3 | 2.44 | 7.25 | 6.19 | 38.2 | 1.88
CCc1nn2ncccc2c1-c1ccnc(NC2CC2)n1 | 4.9 | -0.73 | -0.47 | 4.19 | 7.08 | 5.64 | 7.82 | 3.24 | 3.22 | 2.35
CN1CCC(n2cnc(-c3ccc(F)cc3)c2-c2ccnc(N)n2)CC1 | 3.12 | -0.19 | -0.82 | 49.7 | 83 | 5.11 | 30.6 | 0.27 | 4.13 | 0.59
COc1ccc2c(-c3ccnc(Nc4cccc(OC(F)(F)F)c4)n3)cnn2n1 | 3.9 | -1.04 | 2.71 | 2.92 | 8.4 | 0.17 | 5.04 | -1.73 | 7.58 | 1.78
O=C(Nc1n[nH]c2cc(-c3ccc(F)cc3)ccc12)C1CC1 | 0.11 | -0.27 | 0.1 | 3.02 | 7.71 | 3.42 | 7.25 | 2.38 | 4.36 | 2.05
O=S(=O)(CCNCc1ccc(-c2ccc3ncnc(Nc4ccc(OCc5cccc(F)c5)c(Cl)c4)c3c2)o1)c1ccccc1 | 6 | -1.7 | 3.71 | 16.1 | 14 | 6.03 | 6.99 | 6.05 | 5.53 | 3.55
CS(=O)(=O)CCNCc1ccc(-c2ccc3ncnc(Nc4ccc(OCc5ccccc5)c(C(F)(F)F)c4)c3c2)o1 | 3.07 | -3 | -1.24 | 5.55 | 2.96 | 4.3 | 5.41 | 3.67 | 2.13 | 2.6
COc1ccc(CNC(=O)c2ccc(-c3cc(-c4nnc(C)o4)ccc3C)cc2)cc1 | 1.53 | 2.42 | 6.02 | 19.4 | 66.6 | 10.1 | 46.3 | 1.25 | 2.3 | 0.94
CCn1c(-c2nonc2N)nc2c(C#CC(C)(C)O)ncc(OC3CCNCC3)c21 | 4.59 | 2.87 | -1.64 | 8.8 | 11.3 | 1.59 | 7.19 | 1.55 | 2.9 | 2.41
Nc1nc(-c2cccc(Cl)c2)c(-c2ccc3ncccc3n2)s1 | 2.62 | -1.86 | 0.63 | 8.73 | 50 | 5.89 | 19.1 | 3.72 | 5.27 | 8.76
COc1cc2ncn(-c3cc(OCc4ccccc4C(F)(F)F)c(C(=O)N(C)C)s3)c2cc1OC | -0.07 | -2.08 | -1.83 | 7.43 | 1.82 | -4.05 | 1.82 | -0.21 | 0.14 | 0.9
